# Laboratory results published in ChEMBL document CHEMBL5606458, “ASAP - ZIKV NS2B-NS3 protease fluorescence single point” (2024).
# Out of some 2,700 compounds screened, about 160 (5.9%) showed an effect of 50% or more. Only a selection was taken, and strong results are over-represented in it overall.
# Target: Nonstructural protein 3 (Zika virus) (UniProt A0A024AXB9)
# [1] = PRVABC59, Concentration 15.0 uM, Number of replicates 1.0
# [2] = PRVABC59, Concentration 50.0 uM, Number of replicates 1.0
# Sequence of Nonstructural protein 3 (Zika virus) (A0A024AXB9 as listed by the source): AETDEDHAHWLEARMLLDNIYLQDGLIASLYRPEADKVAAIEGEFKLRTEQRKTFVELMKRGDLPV
smiles,measurement,setting,value
CN(C(=O)c1cc(Cl)ccc1NS(=O)(=O)c1ccc(Oc2ccccc2Cl)cc1)[C@H]1CS(=O)(=O)C[C@@H]1O,inhibition,[1],1.21%
Cc1cc(CO)c2cccc(C[C@H](NC(=O)c3cc(C(=O)O)[nH]n3)C(=O)O)c2n1,inhibition,"PRVABC59, Concentration 49.95 uM, Number of replicates 2.0, Standard deviation 1.6911148062176817 %",1.37%
same,inhibition,"PRVABC59, Concentration 99.9 uM, Number of replicates 2.0, Standard deviation 1.9620942703325182 %",8.92%
O=Cc1ccc(N2CCC(C(=O)Nc3ccc(C(F)(F)F)cc3[N+](=O)[O-])CC2)cc1,inhibition,[2],22.3%
O=C(c1cc(Cl)ccc1NS(=O)(=O)c1ccc(Oc2ccccc2Cl)cc1)N1CCC(c2nc3ccccc3[nH]2)CC1,inhibition,[1],20.5%
Cc1cc(CO)c2cccc(CC(=O)Nc3nonc3C(N)=O)c2n1,inhibition,"PRVABC59, Concentration 49.95 uM, Number of replicates 2.0, Standard deviation 0.05598719921229546 %",82%
same,inhibition,"PRVABC59, Concentration 99.9 uM, Number of replicates 2.0, Standard deviation 1.0790078750483718 %",86.1%
Cc1cc(CO)c2cccc(CC(=O)Nc3cccc(C(N)=O)c3)c2n1,inhibition,"PRVABC59, Concentration 49.95 uM, Number of replicates 2.0, Standard deviation 0.035627236808440856 %",58.9%
same,inhibition,"PRVABC59, Concentration 99.9 uM, Number of replicates 2.0, Standard deviation 0.025447255606513557 %",72.8%
Cc1cc(CO)c2cccc(Cc3cccc(C(=O)N[C@@H](CCC(N)=O)C(=O)O)c3)c2n1,inhibition,"PRVABC59, Concentration 49.95 uM, Number of replicates 2.0, Standard deviation 1.9977585963676485 %",14.4%
same,inhibition,"PRVABC59, Concentration 99.9 uM, Number of replicates 2.0, Standard deviation 0.9280938346971718 %",36%
Cc1cc(CO)c2cccc(Cc3cccc(C(=O)Nc4nonc4C(N)=O)c3)c2n1,inhibition,"PRVABC59, Concentration 49.95 uM, Number of replicates 2.0, Standard deviation 1.609742570683987 %",20.1%
same,inhibition,"PRVABC59, Concentration 99.9 uM, Number of replicates 2.0, Standard deviation 0.8074931564941592 %",55.3%
Cc1cc(CO)c2cccc(CC(=O)Nc3ccc(C(=O)O)o3)c2n1,inhibition,"PRVABC59, Concentration 49.95 uM, Number of replicates 2.0, Standard deviation 1.3790313962849292 %",42.9%
same,inhibition,"PRVABC59, Concentration 99.9 uM, Number of replicates 2.0, Standard deviation 0.49288480262410383 %",40.6%
Cc1cc(CO)c2cccc(Cc3ccccc3C(=O)N[C@@H](CCC(N)=O)C(=O)O)c2n1,inhibition,"PRVABC59, Concentration 49.95 uM, Number of replicates 2.0, Standard deviation 1.0696657731948411 %",-4.71%
same,inhibition,"PRVABC59, Concentration 99.9 uM, Number of replicates 2.0, Standard deviation 0.7655451252044032 %",0.649%
Cc1cc(CO)c2cccc(Cc3ccccc3C(=O)Nc3cccc(C(N)=O)c3)c2n1,inhibition,"PRVABC59, Concentration 49.95 uM, Number of replicates 2.0, Standard deviation 0.5610502494199251 %",-2.71%
same,inhibition,"PRVABC59, Concentration 99.9 uM, Number of replicates 2.0, Standard deviation 0.1363299663609753 %",0.693%
Cc1cc(CO)c2cccc(Cc3cccc(C(=O)Nc4cccc(C(N)=O)c4)c3)c2n1,inhibition,"PRVABC59, Concentration 49.95 uM, Number of replicates 2.0, Standard deviation 0.1992514179713741 %",-3.36%
same,inhibition,"PRVABC59, Concentration 99.9 uM, Number of replicates 2.0, Standard deviation 0.4299637092619174 %",-0.56%
Cc1cc(CO)c2cccc(Nc3nonc3C(N)=O)c2n1,inhibition,"PRVABC59, Concentration 49.95 uM, Number of replicates 2.0, Standard deviation 1.4175935710362748 %",4.15%
same,inhibition,"PRVABC59, Concentration 99.9 uM, Number of replicates 2.0, Standard deviation 2.0633301575187155 %",4.07%
Cc1cc(CO)c2cccc(CC(=O)N[C@@H](CCC(N)=O)C(=O)O)c2n1,inhibition,"PRVABC59, Concentration 49.95 uM, Number of replicates 2.0, Standard deviation 0.13741625923449508 %",69.6%
same,inhibition,"PRVABC59, Concentration 99.9 uM, Number of replicates 2.0, Standard deviation 0.11197439842459092 %",81.6%
Cc1cc(CO)c2cccc(Cc3ccccc3C(=O)Nc3nonc3C(N)=O)c2n1,inhibition,"PRVABC59, Concentration 49.95 uM, Number of replicates 2.0, Standard deviation 0.12584307180819165 %",-4.45%
same,inhibition,"PRVABC59, Concentration 99.9 uM, Number of replicates 2.0, Standard deviation 0.39850300453014226 %",-1.53%
Cc1cc(CO)c2cccc(Cc3cccc(C(=O)NCC(N)=O)c3)c2n1,inhibition,"PRVABC59, Concentration 49.95 uM, Number of replicates 2.0, Standard deviation 1.0591786257609663 %",-5.74%
same,inhibition,"PRVABC59, Concentration 99.9 uM, Number of replicates 2.0, Standard deviation 0.9490662751035868 %",-1.72%
O=C(Nc1nc2[nH]cnc2c(=O)[nH]1)c1cc(Cl)ccc1NS(=O)(=O)c1ccc(Oc2ccccc2Cl)cc1,inhibition,[1],21.9%
CN(C)Cc1ccc(NCc2ccc(N3CCN(C)CC3)cc2)nc1,inhibition,"PRVABC59, Concentration 49.5 uM, Number of replicates 2.0, Standard deviation 0.4640657991367188 %",-2.39%
same,inhibition,"PRVABC59, Concentration 99.01 uM, Number of replicates 2.0, Standard deviation 0.7284754441158133 %",-1.05%
same,inhibition,"PRVABC59, Concentration 198.0 uM, Number of replicates 2.0, Standard deviation 0.8166119221974307 %",1.21%
O=Cc1ccc(N2CCC(C(=O)Nc3c(Cl)cccc3[N+](=O)[O-])CC2)cc1,inhibition,[2],21.7%
CN1CCN(c2ccc(CNS(=O)(=O)c3ccc(C(N)=O)cc3)cc2)CC1,inhibition,"PRVABC59, Concentration 49.5 uM, Number of replicates 2.0, Standard deviation 3.1298940912505486 %",-2.93%
same,inhibition,"PRVABC59, Concentration 99.01 uM, Number of replicates 2.0, Standard deviation 2.0491409994990377 %",-9.18%
CC(C)N(Cc1cnn(C)c1)C(=O)c1cc(Cl)ccc1NS(=O)(=O)c1ccc(Oc2ccccc2Cl)cc1,inhibition,[1],21.9%
CN(C(=O)c1cc(Cl)ccc1NS(=O)(=O)c1ccc(Oc2ccccc2Cl)cc1)[C@H]1CCN(Cc2ccccc2)C1,inhibition,[1],18.4%
CCc1cccc2[nH]c(C(=O)N3C[C@H](n4cc(CO)nn4)CCC3(C)C)cc12,inhibition,"PRVABC59, Concentration 49.5 uM, Number of replicates 2.0, Standard deviation 1.345657751466366 %",1.61%
same,inhibition,"PRVABC59, Concentration 99.01 uM, Number of replicates 2.0, Standard deviation 0.921351350459793 %",4.33%
same,inhibition,"PRVABC59, Concentration 198.0 uM, Number of replicates 2.0, Standard deviation 1.6164058188461652 %",5.38%
O=C(NCC[C@H](O)c1ccccc1)c1cc(Cl)ccc1NS(=O)(=O)c1ccc(Oc2ccccc2Cl)cc1,inhibition,[1],38.9%
COc1ccc(S(=O)(=O)N[C@H]2CC[C@H](C(=O)Nc3nc4ccccc4s3)CC2)cc1,inhibition,"PRVABC59, Concentration 49.5 uM, Number of replicates 2.0, Standard deviation 1.516279405300169 %",4.79%
same,inhibition,"PRVABC59, Concentration 99.01 uM, Number of replicates 2.0, Standard deviation 2.0429029287446374 %",5.82%
same,inhibition,"PRVABC59, Concentration 198.0 uM, Number of replicates 2.0, Standard deviation 2.7145967477005732 %",5.18%
O=Cc1ccc(N2CCC(C(=O)N3CCC[C@H]3c3cccc(F)c3)CC2)cc1,inhibition,[2],24.6%
Cc1cc(CO)c2cccc(NC(=O)C3CCC(CN)CC3)c2n1 (stereo not drawn),inhibition,"PRVABC59, Concentration 49.95 uM, Number of replicates 2.0, Standard deviation 1.4301713707436838 %",93.7%
same,inhibition,"PRVABC59, Concentration 99.9 uM, Number of replicates 2.0, Standard deviation 0.5018131910126516 %",92.3%
Cc1cc(CO)c2cccc(NC(=O)C3CC(N)C3)c2n1 (stereo not drawn),inhibition,"PRVABC59, Concentration 49.95 uM, Number of replicates 2.0, Standard deviation 0.17303270644971713 %",56.1%
same,inhibition,"PRVABC59, Concentration 99.9 uM, Number of replicates 2.0, Standard deviation 0.6659229038704304 %",84.7%
Cc1cc(CO)c2cccc(NC(=O)CNC3CC3)c2n1,inhibition,"PRVABC59, Concentration 49.95 uM, Number of replicates 2.0, Standard deviation 1.7513317050958486 %",17.8%
same,inhibition,"PRVABC59, Concentration 99.9 uM, Number of replicates 2.0, Standard deviation 1.7111876748261923 %",28.9%
Cc1cc(CO)c2cccc(NC(=O)[C@@H]3CCCC[C@H]3C(=O)O)c2n1,inhibition,"PRVABC59, Concentration 49.95 uM, Number of replicates 2.0, Standard deviation 1.6258787445174738 %",3.41%
same,inhibition,"PRVABC59, Concentration 99.9 uM, Number of replicates 2.0, Standard deviation 1.31977157857946 %",10.8%
Cc1cc(CO)c2cccc(NC(=O)C3CCC(N)CC3)c2n1 (stereo not drawn),inhibition,"PRVABC59, Concentration 49.95 uM, Number of replicates 2.0, Standard deviation 0.4998117214705663 %",93.2%
same,inhibition,"PRVABC59, Concentration 99.9 uM, Number of replicates 2.0, Standard deviation 0.37327676699721984 %",95.4%
Cc1cc(CO)c2cccc(NC(=O)[C@@H]3C[C@@H](O)CN3)c2n1,inhibition,"PRVABC59, Concentration 49.95 uM, Number of replicates 2.0, Standard deviation 2.1728568355691875 %",17%
same,inhibition,"PRVABC59, Concentration 99.9 uM, Number of replicates 2.0, Standard deviation 5.153634365263829 %",23.7%
Cc1cc(CO)c2cccc(CC(=O)N3CCC(CN)CC3)c2n1,inhibition,"PRVABC59, Concentration 49.95 uM, Number of replicates 2.0, Standard deviation 0.5547725606279245 %",25.3%
same,inhibition,"PRVABC59, Concentration 99.9 uM, Number of replicates 2.0, Standard deviation 0.00508999060096365 %",39.1%
Cc1cc(CO)c2cccc(NC(=O)C3CNC3)c2n1,inhibition,"PRVABC59, Concentration 99.9 uM, Number of replicates 2.0, Standard deviation 0.20878200053144555 %",-2.49%
Cc1cc(CO)c2cccc(NC(=O)C3CCN(C)CC3)c2n1,inhibition,"PRVABC59, Concentration 49.95 uM, Number of replicates 2.0, Standard deviation 2.9039680698338874 %",1.89%
same,inhibition,"PRVABC59, Concentration 99.9 uM, Number of replicates 2.0, Standard deviation 2.0814932575907883 %",29.5%
